UCHL1 inh – inhibitors of human UCHL1 deubiquitinase | Ubiquitin carboxyl-terminal hydrolase isozyme L1 (Homo sapiens), P09936 | hit rate 0.2% among 47,000 | inhibition, % at 20 µM | purified UCHL1, Ub-rhodamine cleavage fluorescence
USP7 inh – inhibitors of human USP7 deubiquitinase; Ubiquitin carboxyl-terminal hydrolase 7 (Homo sapiens), Q93009; purified USP7, Ub-rhodamine cleavage fluorescence; inhibition, % at 20 µM; hit rate 0.3% among 47,000; AID 1645854, 2021
OTUD3 block – inhibitors of human OTUD3 deubiquitinase; hit rate 0.7% among 47,000; inhibition, % at 25 µM; OTU domain-containing protein 3 (Homo sapiens), Q5T2D3; AID 1645858, 2021; purified OTUD3, Ub-rhodamine fluorescence, 2 h
Target sequence (Q5T2D3 whole entry, looked up, the tested form may be a part): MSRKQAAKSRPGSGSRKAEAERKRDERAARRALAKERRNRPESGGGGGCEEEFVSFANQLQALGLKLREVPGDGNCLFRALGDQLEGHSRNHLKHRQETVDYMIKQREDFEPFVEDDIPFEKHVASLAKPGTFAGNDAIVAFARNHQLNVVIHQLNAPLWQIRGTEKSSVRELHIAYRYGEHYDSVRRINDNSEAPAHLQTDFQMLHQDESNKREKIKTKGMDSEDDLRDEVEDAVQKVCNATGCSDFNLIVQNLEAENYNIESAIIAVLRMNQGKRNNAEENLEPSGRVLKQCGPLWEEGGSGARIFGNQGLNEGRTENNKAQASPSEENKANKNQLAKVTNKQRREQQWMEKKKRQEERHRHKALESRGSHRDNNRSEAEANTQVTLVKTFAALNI
Of the large screens only hits and unclear results are named; the others gave an inactive call. Shown are actives, neighbours in structure and some others; about 1.1% of the full set was active somewhere. No stated cut-off is given here; in the data, active means inhibition above about 30%; inactive means the rest.

COc1ccc(C(=O)CCN2CCOCC2)cc1[N+](=O)[O-]	OTUD3 block 36
Cn1c(=O)c2c(nc3n(CCO)c(-c4ccc(Cl)cc4)cn23)n(C)c1=O	none
O=C(Oc1cc(O)cc2c1C[C@@H](OC(=O)c1cc(O)c(O)c(O)c1)[C@@H](c1cc(O)c(O)c(O)c1)O2)c1cc(O)c(O)c(O)c1	OTUD3 block 73
CN1C(=O)c2cc(S(=O)(=O)Nc3ccccc3)ccc2Oc2cccnc21	none (no result: USP7 inh)
Cn1cncc1C(=O)N1CCC2(CC1)COc1ccccc1S(=O)(=O)N(CC1CC1)C2	none
COc1ccc(/C=C/C(=O)N2CCCc3ccccc32)cc1OC	none
C[C@@H](NC(=O)c1ccc2c(c1)OCO2)c1nc2cc(-c3ccccc3F)ncn2n1	none
Cn1cc(C(=O)NCc2cnn3ccccc23)nn1	none
O=S(=O)(c1ccccc1Cl)N1CCN(c2ccc3nnc(-c4ccco4)n3n2)CC1	UCHL1 inh 40, USP7 inh 34
CCC(=O)N1CCCC(Cc2cnc(-c3ncc(C)[nH]3)cn2)C1 (configuration not stated)	none
Cc1occ2c1C(=O)c1c(O)ccc(O)c1C2	UCHL1 inh 97, USP7 inh 99, OTUD3 block 94
CC(C)(C)c1cc(C(=O)N2CCOCC2c2ccn[nH]2)n[nH]1 (configuration not stated)	none
CCc1nc(-c2ccc3c(c2)nnn3CCN2CCCCC2)no1	none
Cc1cccc(CN2Cc3ccnn3CC(c3nc(C)no3)C2)n1 (configuration not stated)	none
COc1cc2c(cc1OC)C(C)N(C(=O)c1cc3c(s1)-c1ccccc1S(=O)(=O)C3)CC2 (configuration not stated)	none
CC(C)(C)n1ncc2c(=O)n(CC(=O)OCc3ccccc3)cnc21	none
Cn1c(CNC(=O)C2CCC2)nc2c1CN(C(=O)NC1CCCCC1)CC2	none
Cc1ccc(C)c(S(=O)(=O)N2CCN(c3ccc4nnc(-c5ccco5)n4n3)CC2)c1	UCHL1 inh 45, USP7 inh 37
Cc1nc(-c2ccc(C(=O)Nc3ccc(F)cc3)cc2)cs1	USP7 inh 34
Cc1cc(C)c(C#N)c(N2CCN(S(=O)(=O)Cc3ccccc3)CC2)n1	none (no result: USP7 inh)
O=C(CCCn1c(=O)c2sccc2n(CC(=O)NCCC2=CCCCC2)c1=O)NCc1ccc2c(c1)OCO2	none
O=C(Cc1ccc(-n2c(=O)c3sccc3n(Cc3ccc(F)cc3)c2=O)cc1)NCCc1ccccc1	none
COc1ccc2[nH]cc(CCN=C(NC(=O)C(C)C)Nc3nc(C)cc(C)n3)c2c1	none
O=C(Cn1c(=O)n(Cc2ccccc2)c(=O)c2ncccc21)NCc1ccccc1Cl	USP7 inh 33
Cc1cc(-c2cnc(N3CCCC3)nc2C2CCN(c3ncccn3)CC2)on1	none
CN1C(=O)Cc2cc(S(=O)(=O)N3CCC(c4ccncc4)CC3)ccc21	none
O=C(COc1nc2ccccc2nc1N1CCOCC1)Nc1cccc(S(=O)(=O)N2CCCCC2)c1	OTUD3 block 47
CCc1[nH]c(=O)cc2cc(OC)c(OC)cc12	UCHL1 inh 48, OTUD3 block 92
Cc1cccc(C(=O)N2CCc3cc(-c4nc(NC(=O)CN5CCc6ccccc6C5)sc4C)ccc32)c1	none
Cc1ccc(N2CCN(S(=O)(=O)c3cc(-c4nnc(C)o4)co3)CC2)cc1	none
CC1=C(C)C(c2c(-c3ccc(C)cc3)[nH]c3ccccc23)N(C(C)(C)C)C1=O (configuration not stated)	USP7 inh 32
Cc1ccccc1NC(=O)Cn1c(=O)n(-c2ccc(CC(=O)NCCc3ccccc3)cc2)c(=O)c2sccc21	USP7 inh 32
Cc1nc(C2COCCN2C(=O)c2cc(C(C)(C)C)[nH]n2)cc(=O)[nH]1 (configuration not stated)	UCHL1 inh 37
CCCc1cc(=O)[nH]c(N2CCN(c3ccccc3OC)CC2)n1	none
Fc1ccccc1-c1nnc(SCc2ccccc2)n1Cc1ccccc1	OTUD3 block 35
COc1cccc(NC(=O)CN2C(=O)C3CCCC3=Nc3ccccc32)c1 (configuration not stated)	none
Cc1c(C)n(CCN(C)C)c2ncnc(NCc3ccco3)c12	none
C=C1CCC2[C@](C)(CCC[C@]2(C)C(=O)OC)[C@H]1CCc1ccoc1CNC(C)C (some centres not stated)	OTUD3 block 30
CNc1nc2c(c(=O)n1C)CN(C(=O)Nc1ccc(C(C)(C)C)cc1)CC2	none
COc1ccccc1N1CCN(C(=O)CCc2c(C)c3c(C)nn(-c4ccccc4)c3n(C)c2=O)CC1	none
CCN(CC)c1ncc2c(n1)CCC(C(=O)NC(C)c1cccnc1)C2 (configuration not stated)	none
CC(=O)c1cccc(NC(=O)C2c3ccccc3C(=O)N(C3CCCC3)C23CCCCC3)c1 (configuration not stated)	none
O=C(Cn1c(=O)n(Cc2ccncc2)c(=O)c2ncccc21)Nc1ccccc1	none
Cc1ncncc1C(=O)N1CCCC(C)(c2ncc(Cc3cccc(F)c3)o2)C1 (configuration not stated)	OTUD3 block 82
O=C(Cn1c(=O)n(-c2ccc(CC(=O)NC3CCCC3)cc2)c(=O)c2ccccc21)Nc1ccccc1[N+](=O)[O-]	none
Cn1cc(CCNS(=O)(=O)c2ccccc2Cl)c2cccnc21	none
CCc1nnc2nc(N3CCN(C(=O)C4CC4)CC3)cc(C)n12	none
Cc1ccc(-c2ccc(N3CCOCC3)nn2)cc1S(=O)(=O)N1CCOCC1	none
Cc1ccc(S(=O)(=O)N2CCC(c3c(C)[nH]c4ccccc34)CC2)cc1	none
Cc1ncncc1C(=O)N1CCCC(c2ncc(Cc3cccc(F)c3)o2)C1 (configuration not stated)	none
CCCCCCCCCc1cc(OC(=O)c2c(CCCCCCCCC)cc(O)cc2O[C@@H]2O[C@H](CO)[C@@H](O)[C@H](O)[C@H]2O)cc(O)c1C(=O)O	UCHL1 inh 84, USP7 inh 100, OTUD3 block 101
CNc1nc2c(c(=O)n1C)CN(C(=O)Nc1cccc3ccccc13)CC2	OTUD3 block 59
O=C(Cn1c(=O)n(CC2CCC(C(=O)NCCc3ccccc3)CC2)c(=O)c2ccccc21)Nc1ccccc1F (configuration not stated)	none
C[C@@H](NC(=O)c1ccc2c(c1)OCCO2)c1nc2cc(-c3ccccc3F)ncn2n1	OTUD3 block 43
CC(C)n1nccc1-c1cc(CC2CCN(S(C)(=O)=O)C2)ncn1 (configuration not stated)	none
COc1cc2c(C#N)c(N3CCCC3)nc3c2c(n1)NC(C)(c1ccc(-c2ccccc2)cc1)N3 (configuration not stated)	USP7 inh 35
Cc1c(CN2CCC3(CC2)Nc2ccccc2C2=NCCN23)cnn1Cc1ccccc1	none
O=C1C=C(O)c2c(O)cc(O)cc2C1=O	UCHL1 inh 94, USP7 inh 85, OTUD3 block 99
Cc1cc2c(cc1C)NC(/C=C/c1ccccc1)C1=C(CC(C)(C)CC1=O)N2 (configuration not stated)	none

Assay outcomes (PubChem)
